Results as given in PubChem BioAssay (EPA / NIEHS).
Activity calls are given as the source filed them. The calls were made as follows: active = hit-call score of the fitted dose curve at least 0.9, where 1 is the maximum; inactive = score below 0.9.

test: CCTE_Mundy_HCI_Cortical_Synap_Neur_Matur_SynapseCount: CCTE's Synaptogenesis and Neurite Maturation Assay in rat cortical cells for Synapse Count, Mundy Lab (AID 2284218)
Procedure: CCTE_Mundy_HCI_Cortical_Synap&Neurite_Matur is a multiplexed, cell-based-readout assay that uses rat primary cortical cells with measurements taken at 288.33 hours after chemical dosing in a microplate: 96-well plate.CCTE_Mundy_HCI_Cortical_Synap_Neur_Matur_SynapseCount is one of eight components of the CCTE_Mundy_HCI_Cortical_Synap&Neurite_Matur assay. It measures synaptogenesis and neurite maturation related to number of synapses per neuron using High Content Imaging of fluorescently labelled markers.[…] Using a type of morphology reporter, loss -of-signal activity can be used to understand developmental effects.
Cells are plated onto 96 well plates and allowed 2 hr for attachment to the substrate. At days in vitro (DIV) 5, Cytosine Arabinoside (AraC) is added to arrest glial cell growth. Chemicals are dosed and a media change is performed at DIV 7 of differentiation and is continued through DIV 12 when the experiment is terminated. Cells are fixed with […] and Hoechst Dye. Cells are stained using Millipore Mouse anti-MAP2MAB3418 (1:800) and Millipore Rabbit anti-Synaptophysinsc-1750 (1:250) primary antibodies and Alexa Fluor-488 goat anti-mouse and AlexaFluor-546 goat anti-rabbit secondary antibodies to label neuronal cell nuclei, synapses and neurites. A Cellomics ArrayScan VTi HCS Reader is used for automated image acquisition and analysis of neurite outgrowth.

outcome, inactive:
CCc1ccccc1
F
C[C@@H]1CC[C@@H](C(C)(C)O)[C@H](O)C1
CC(=O)N[C@@H](CC(=O)O)C(=O)O
CCCCCC(C)(CC)C(=O)NC (stereo not given)
Cc1[nH]n(C)c(=O)c1C(=O)c1ccc(C(F)(F)F)cc1S(C)(=O)=O
CCCCCC=C(C)C(CC)CCO (stereo not given)
CC(C)c1nn(C(=O)NC(C)(C)C)c(=O)n1N
CC(C)O
O=C1CC2(CCCC2)CC(=O)N1CCCCN1CCN(c2ncccn2)CC1
CN(C)CCCn1cc(C2=C(c3c[nH]c4ccccc34)C(=O)NC2=O)c2ccccc21

AC50, active:
BrC1CC(Br)CC(Br)CC(Br)CC(Br)CC(Br)C1 (stereo not given) 3.61 µM
[O]=[V]([OH])([OH])[OH] 15.4 µM
C[C@@H]1CCO[C@H]2Cn3cc(C(=O)NCc4ccc(F)cc4F)c(=O)c(O)c3C(=O)N12 3.05 µM
CC(CNC(=S)[S-])NC(=S)[S-].[Zn+2] (stereo not given) 50 µM
